# Laboratory results reported in PubChem BioAssay (NCATS).
# “And” between values parts separate entries of the source, which are not always exact repeats. Identical values can stand only once. Unmarked numbers belong to inactive results. Results filed as inconclusive are left out. The source made the active and inactive calls. Unless noted, calls come from the whole dose curve; as a rule, active = well fitted curve in either direction with a large enough effect (not every such curve was filed as active); inconclusive = small, poorly fitted or top-dose-only effect, or another doubt; inactive = flat fitted curve, though single readings scatter.
# Columns and labels:
# [1] = AP1 Signaling Pathway (AID 357); conditions: ME-180 AP-1-bla reporter, EGF-induced, beta-lactamase ratio, 5 h; at 7.69 µM (top of the series) unless noted;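 note: ME-180 reporter cells stimulated with EGF at its EC50 level; % is set by controls: 0 for no effect and ±100 for the full control effect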
# In short: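 Titration-series screen for positive or negative modulators of EC50 EGF-induced signaling in ME-180 cells carrying an AP-1-driven beta-lactamase reporter. After 5 hours at 37 degrees Celsius, CCF4 460nm/530nm emission ratio gave %Activity; AC50 values derived.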
# [2] = molecular target: Cytochrome P450 1A2 (Homo sapiens) (UniProt P05177); experiment: p450-cyp1a2 (AID 410; calls by dose curve; note: potency is the fitted concentration of half-maximal effect;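 for activity change, negative = inhibition: -100% = full effect of reference inhibitor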)
# Sequence of Cytochrome P450 1A2 (Homo sapiens) (P05177 whole entry, looked up): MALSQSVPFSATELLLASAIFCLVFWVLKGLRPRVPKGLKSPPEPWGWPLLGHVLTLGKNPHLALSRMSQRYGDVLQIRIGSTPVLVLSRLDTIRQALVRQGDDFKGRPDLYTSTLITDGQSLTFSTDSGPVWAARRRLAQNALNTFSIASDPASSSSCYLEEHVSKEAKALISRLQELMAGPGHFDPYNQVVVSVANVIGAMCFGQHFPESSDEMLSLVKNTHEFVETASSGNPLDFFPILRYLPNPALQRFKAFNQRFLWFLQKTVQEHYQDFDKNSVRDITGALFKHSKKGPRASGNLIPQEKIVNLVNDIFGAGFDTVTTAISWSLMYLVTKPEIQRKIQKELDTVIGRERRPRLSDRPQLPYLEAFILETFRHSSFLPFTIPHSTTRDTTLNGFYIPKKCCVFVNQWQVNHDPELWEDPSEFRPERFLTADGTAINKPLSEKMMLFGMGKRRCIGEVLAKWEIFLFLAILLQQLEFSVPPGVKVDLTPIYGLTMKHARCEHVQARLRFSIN
# In short: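 O-Demethylation of luciferin 6' methyl ether by human CYP1A2 is monitored as luciferase luminescence. Substrate sits at Km (100uM); enzyme is 20nM. Values are scaled to 57 uM furafylline as maximal inhibition.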
# [3] = NFAT Signaling Pathway (AID 444); conditions: Jurkat NFAT-bla M1, carbachol, beta-lactamase ratio, 5 h; at 7.69 µM (top of the series) unless noted;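 note: carbachol stimulus at about its EC50 of 1 µM final; % is set by controls: 0 for no effect and ±100 for the full control effect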
# In short: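 Jurkat cells with NFAT-driven β-lactamase reporter and co-expressed M1 receptor, stimulated with carbachol (final 1 uM, ~EC50), compound titration, 5 h at 37 °C. CCF4 loaded 1 h at RT; 460/530 nm ratio gave %activity and AC50.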
# [4] = molecular target: Glucocorticoid receptor (Homo sapiens) (UniProt P04150); experiment: GR-GFP Redistribution (AID 450;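 active = compounds whose dose series gives a full or clear partial fitted curve of increased nuclear translocation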; note: potency is the fitted concentration of half-maximal effect); conditions: U2OS GR-GFP nuclear translocation, laser cytometry, 2 h
# Sequence of Glucocorticoid receptor (Homo sapiens) (P04150 whole entry, looked up, the tested form may be a part): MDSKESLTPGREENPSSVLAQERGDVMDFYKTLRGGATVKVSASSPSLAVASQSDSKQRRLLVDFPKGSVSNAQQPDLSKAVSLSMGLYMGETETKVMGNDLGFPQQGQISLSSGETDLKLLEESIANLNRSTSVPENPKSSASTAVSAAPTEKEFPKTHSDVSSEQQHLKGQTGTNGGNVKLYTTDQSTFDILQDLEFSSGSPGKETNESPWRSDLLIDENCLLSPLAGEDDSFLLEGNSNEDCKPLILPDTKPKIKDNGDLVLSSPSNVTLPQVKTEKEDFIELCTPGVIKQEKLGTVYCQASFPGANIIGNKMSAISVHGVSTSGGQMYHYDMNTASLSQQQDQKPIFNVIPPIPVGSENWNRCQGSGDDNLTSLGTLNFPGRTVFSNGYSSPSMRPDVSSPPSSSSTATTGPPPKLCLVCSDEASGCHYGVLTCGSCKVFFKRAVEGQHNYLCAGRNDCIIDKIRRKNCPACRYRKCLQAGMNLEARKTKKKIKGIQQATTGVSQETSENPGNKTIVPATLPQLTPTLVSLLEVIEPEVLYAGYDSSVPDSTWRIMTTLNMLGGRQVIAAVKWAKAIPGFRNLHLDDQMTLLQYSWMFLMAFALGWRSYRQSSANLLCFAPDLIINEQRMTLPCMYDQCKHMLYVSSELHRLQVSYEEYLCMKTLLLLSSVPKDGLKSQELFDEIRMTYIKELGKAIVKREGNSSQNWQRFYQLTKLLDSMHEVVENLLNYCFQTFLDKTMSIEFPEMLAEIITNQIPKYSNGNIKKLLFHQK
# [5] = molecular target: Glucocorticoid receptor (Homo sapiens) (UniProt P04150); experiment: GR-EFC Redistribution (AID 451; calls by dose curve; note: potency is the fitted concentration of half-maximal effect); conditions: CHO-K1 GR-EFC translocation, beta-gal luminescence, 2 h
# In short: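 CHO-K1 cells expressing nuclear EA and GR-ED fragments of b-gal; compounds titrated up to 46 uM final, 2 h at 37 C. GR nuclear translocation read as complemented b-gal luminescence after 1 h RT detection.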
# [6] = molecular target: Mitogen-activated protein kinase 10 (Mus musculus) (UniProt Q61831); experiment: JNK3 AlphaScreen Assay (AID 530);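 note: kinase came from lysate of stimulated human HepG2 cells; signal reports phosphorylation of biotinylated GST-cJun 1-79 at Ser73 with 10 µM ATP; % is set by controls: 0 for no effect and ±100 for the full control effect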
# In short: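 Activity was read by AlphaScreen after JNK3-containing HepG2 lysate (cytokine pre-activated) phosphorylated biotinylated GST-cJun with 10 uM ATP at room temperature. Phospho-Ser73 cJun antibody with Protein-A acceptor beads provided detection.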
# [7] = molecular target: 3',5'-cyclic-AMP phosphodiesterase 4B (Homo sapiens) (UniProt Q07343); experiment: qHTS Assay for Inhibitors of PDE-IV (AID 607; active = well fitted activation curve with a large enough effect in the main read-out, with a control signal flat, not every such curve was filed as active; note: % of control where 0% means no effect)
# Sequence of 3',5'-cyclic-AMP phosphodiesterase 4B (Homo sapiens) (Q07343 whole entry, looked up): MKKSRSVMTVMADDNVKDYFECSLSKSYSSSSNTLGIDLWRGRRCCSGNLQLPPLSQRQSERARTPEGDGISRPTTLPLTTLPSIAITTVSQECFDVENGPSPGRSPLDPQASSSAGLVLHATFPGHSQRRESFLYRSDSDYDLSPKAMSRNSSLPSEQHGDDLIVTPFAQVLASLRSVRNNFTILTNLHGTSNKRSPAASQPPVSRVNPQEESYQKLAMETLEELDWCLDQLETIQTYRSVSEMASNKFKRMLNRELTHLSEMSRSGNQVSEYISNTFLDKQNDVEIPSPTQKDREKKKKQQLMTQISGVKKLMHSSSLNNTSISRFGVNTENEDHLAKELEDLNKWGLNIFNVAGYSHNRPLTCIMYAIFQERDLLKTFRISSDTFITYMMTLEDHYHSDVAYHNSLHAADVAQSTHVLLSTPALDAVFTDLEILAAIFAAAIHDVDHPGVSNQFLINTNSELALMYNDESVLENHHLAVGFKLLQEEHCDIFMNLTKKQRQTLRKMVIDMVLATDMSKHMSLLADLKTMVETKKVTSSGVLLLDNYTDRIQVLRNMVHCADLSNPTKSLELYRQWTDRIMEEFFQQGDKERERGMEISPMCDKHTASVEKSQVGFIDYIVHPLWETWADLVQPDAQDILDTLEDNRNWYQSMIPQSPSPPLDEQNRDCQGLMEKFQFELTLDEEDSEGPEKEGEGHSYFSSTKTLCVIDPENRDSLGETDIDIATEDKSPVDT
# In short: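 Live HEK293 cells with a modified cyclic nucleotide-gated (CNG) channel report intracellular cAMP via membrane-potential dye fluorescence (ex 535/em 590 nm). Endogenous PDE-IV was targeted. Compounds were tested at up to 22.9 uM final; RO 20-1724 100 uM served as control.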
# [8] = molecular target: Cytochrome P450 2C19 (Homo sapiens) (UniProt P33261); experiment: qHTS Assay for Inhibitors and Substrates of Cytochrome P450 2C19 (AID 899; active = well fitted curve in the direction sought with a large enough effect; an effect the other way counts as inactive or inconclusive; note: nearly all actives have a fitted effect of over 60% in size; note: potency is the fitted concentration of half-maximal effect)
# Sequence of Cytochrome P450 2C19 (Homo sapiens) (P33261 whole entry, looked up): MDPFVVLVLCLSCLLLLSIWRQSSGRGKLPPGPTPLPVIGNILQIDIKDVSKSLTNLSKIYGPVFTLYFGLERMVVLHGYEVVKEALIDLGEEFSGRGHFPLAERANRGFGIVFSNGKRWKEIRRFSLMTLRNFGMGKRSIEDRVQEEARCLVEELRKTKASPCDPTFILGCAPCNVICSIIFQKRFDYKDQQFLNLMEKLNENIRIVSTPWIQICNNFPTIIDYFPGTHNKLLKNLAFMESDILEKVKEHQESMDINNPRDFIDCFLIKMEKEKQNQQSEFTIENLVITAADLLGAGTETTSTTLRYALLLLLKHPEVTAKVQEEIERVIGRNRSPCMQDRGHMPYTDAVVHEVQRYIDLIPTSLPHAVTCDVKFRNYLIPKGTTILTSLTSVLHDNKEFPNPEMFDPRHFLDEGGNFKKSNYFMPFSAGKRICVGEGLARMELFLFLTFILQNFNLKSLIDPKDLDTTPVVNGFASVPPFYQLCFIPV
# In short: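 Signal comes from luciferase acting on luciferin released by CYP2C19-mediated hydroxylation of Luciferin-H EGE, 10uM (KM). Assay mix: 5nM enzyme, 50mM KPO4; 60 min at 37C with NADPH regeneration. Data normalized against 57uM ketoconazole.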
# [9] = Stat Signaling Pathway (AID 446); conditions: ME-180 (cervical carcinoma) SIE beta-lactamase reporter, IL-6 stimulated, 5 h; at 7.69 µM (top of the series) unless noted;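 note: ME-180 cervical cancer cells given 40 pM IL-6 alongside compound; SIE-controlled beta-lactamase reporter measured as 460/530 nm FRET emission ratio; % is set by controls: 0 for no effect and ±100 for the full control effect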
# In short: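 Overnight-plated ME-180 cells bearing a STAT Inducible Element beta-lactamase reporter; 5 h co-exposure to compound and 40 pM IL-6; values normalized to 300 pM IL-6 and 125 nM JAK inhibitor controls.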
# [10] = molecular target: Cytochrome P450 2D6 (Homo sapiens) (UniProt P10635); experiment: qHTS Assay for Inhibitors and Substrates of Cytochrome P450 2D6 (AID 891; active = well fitted curve in the direction sought with a large enough effect; an effect the other way counts as inactive or inconclusive;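 note: luciferin methyl ether substrate demethylated by CYP2D6 with NADPH regeneration; % is set by controls: 0 for no effect and ±100 for the full control effect; nearly all actives have a fitted effect of over 60% in size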)
# Sequence of Cytochrome P450 2D6 (Homo sapiens) (P10635 whole entry, looked up): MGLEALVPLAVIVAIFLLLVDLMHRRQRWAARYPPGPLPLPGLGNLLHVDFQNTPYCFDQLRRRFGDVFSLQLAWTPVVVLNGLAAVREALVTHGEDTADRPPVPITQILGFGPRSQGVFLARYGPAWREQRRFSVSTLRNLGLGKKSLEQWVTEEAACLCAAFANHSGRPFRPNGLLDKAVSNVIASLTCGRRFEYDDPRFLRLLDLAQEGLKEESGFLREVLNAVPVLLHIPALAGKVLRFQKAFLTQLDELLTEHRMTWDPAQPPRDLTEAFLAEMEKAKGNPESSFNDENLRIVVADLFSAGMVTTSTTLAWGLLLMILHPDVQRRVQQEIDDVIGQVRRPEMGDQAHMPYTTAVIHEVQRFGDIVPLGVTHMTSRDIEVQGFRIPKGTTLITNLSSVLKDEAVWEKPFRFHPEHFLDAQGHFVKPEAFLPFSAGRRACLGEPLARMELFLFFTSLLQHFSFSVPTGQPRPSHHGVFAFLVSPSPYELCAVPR
# In short: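 Luminescent read-out of luciferin formed by 5 nM human CYP2D6 demethylating 30 uM Luciferin-ME EGE (Km level) over 60 min at room temperature after NADPH regeneration addition. Data normalized to full inhibition by 1.43 uM quinidine.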
# [11] = qHTS Assay for Identification of Small Molecule Agonists for Thrombopoietin (TPO) Signaling Pathway (AID 917; active = well fitted curve in the direction sought with a large enough effect; an effect the other way counts as inactive or inconclusive; note: % is set by controls: 0 for no effect and ±100 for the full control effect)
# In short: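 Stimulation at the TPO EC50 (26 pM final) was used to detect activators. Ba/F3 mouse cells bearing human TPO receptor and a luciferase reporter under the Glycoprotein IIb promoter were exposed to compounds for 24 hrs at 37 C.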
# [12] = molecular target: Muscarinic acetylcholine receptor M1 (Rattus norvegicus) (UniProt P08482); experiment: qHTS Assay for Antagonists of Acetylcholine Muscarinic M1 Receptor: Kinetic Measurement of Intracellular Calcium Response (AID 943; active = well fitted curve in the direction sought with a large enough effect; an effect the other way counts as inactive or inconclusive;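 note: Fluo-4 calcium signal as peak divided by basal fluorescence over 4 min; nearly all actives have a fitted effect of over 75% in size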)
# Sequence of Muscarinic acetylcholine receptor M1 (Rattus norvegicus) (P08482 whole entry, looked up): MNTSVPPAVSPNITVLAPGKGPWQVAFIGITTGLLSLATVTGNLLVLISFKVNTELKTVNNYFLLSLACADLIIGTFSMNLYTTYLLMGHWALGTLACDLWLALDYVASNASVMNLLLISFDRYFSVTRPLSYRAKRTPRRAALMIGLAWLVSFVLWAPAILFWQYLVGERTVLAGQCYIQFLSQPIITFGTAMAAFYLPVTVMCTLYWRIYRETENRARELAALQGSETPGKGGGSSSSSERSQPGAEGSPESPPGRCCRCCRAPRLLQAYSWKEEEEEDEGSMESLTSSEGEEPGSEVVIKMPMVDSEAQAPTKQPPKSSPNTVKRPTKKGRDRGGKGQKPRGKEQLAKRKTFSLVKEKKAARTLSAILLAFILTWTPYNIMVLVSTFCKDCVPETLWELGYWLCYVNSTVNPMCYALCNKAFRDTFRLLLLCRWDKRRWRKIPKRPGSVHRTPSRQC
# In short: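 Antagonism is measured as inhibition of the carbachol-evoked calcium rise in CHO cells transfected with rat M1. Cells are dye-loaded, exposed to compound for 10 min, then stimulated with 100 nM carbachol (EC80).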
# [13] = molecular target: Muscarinic acetylcholine receptor M1 (Rattus norvegicus) (UniProt P08482); experiment: qHTS Assay for Antagonists of Acetylcholine Muscarinic M1 Receptor: Measurement of IP-One Response (AID 944; active = well fitted curve in the direction sought with a large enough effect; an effect the other way counts as inactive or inconclusive; note: nearly all actives have a fitted effect of over 75% in size)
# In short: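 Antagonist mode with rat M1 receptor transfected into CHO cells. Compound is added first for 10 min, carbachol at its EC80 follows for 30 min, and lysis reagents then allow TR-FRET detection of accumulated IP1.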
# [14] = molecular target: Pyruvate kinase (Leishmania mexicana) (UniProt Q27686); experiment: qHTS Validation Assay for Inhibitors of Leishmania Mexicana Pyruvate Kinase (AID 945; active = well fitted curve in the direction sought with a large enough effect; an effect the other way counts as inactive or inconclusive;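 note: 0% = DMSO only neutral control wells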)
# Sequence of Pyruvate kinase (Leishmania mexicana) (Q27686 2-499 E452W): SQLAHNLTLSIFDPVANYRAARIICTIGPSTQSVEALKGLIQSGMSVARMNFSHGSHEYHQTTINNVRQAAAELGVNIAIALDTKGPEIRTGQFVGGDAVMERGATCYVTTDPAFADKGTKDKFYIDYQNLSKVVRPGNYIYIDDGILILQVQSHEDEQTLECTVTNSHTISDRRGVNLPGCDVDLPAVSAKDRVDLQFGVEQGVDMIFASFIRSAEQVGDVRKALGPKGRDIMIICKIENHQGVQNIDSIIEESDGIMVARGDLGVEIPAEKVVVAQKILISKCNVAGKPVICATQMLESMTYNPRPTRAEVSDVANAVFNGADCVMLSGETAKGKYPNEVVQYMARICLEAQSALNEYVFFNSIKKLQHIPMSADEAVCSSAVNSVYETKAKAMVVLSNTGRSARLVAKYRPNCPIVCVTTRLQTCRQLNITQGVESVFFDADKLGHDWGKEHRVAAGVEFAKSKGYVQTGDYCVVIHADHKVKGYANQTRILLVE
# In short: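 Luminescent ATP detection (PKLight) after a 1 h room-temperature reaction of 0.2 nM LmPYK E451W mutant with 0.5 mM PEP and 0.1 mM ADP at pH 7.2. Activity is normalized to DMSO-only control wells.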
# [15] = molecular target: Pyruvate kinase PKM (Homo sapiens) (UniProt P14618); experiment: qHTS Assay for Activators of Human Muscle Pyruvate Kinase (AID 954; active = well fitted curve in the direction sought with a large enough effect, not every such curve was filed as active;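 note: 0% = uninhibited enzyme and -100% = no enzyme or full thiadiazolimine inhibition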)
# Sequence of Pyruvate kinase PKM (Homo sapiens) (P14618 whole entry, looked up): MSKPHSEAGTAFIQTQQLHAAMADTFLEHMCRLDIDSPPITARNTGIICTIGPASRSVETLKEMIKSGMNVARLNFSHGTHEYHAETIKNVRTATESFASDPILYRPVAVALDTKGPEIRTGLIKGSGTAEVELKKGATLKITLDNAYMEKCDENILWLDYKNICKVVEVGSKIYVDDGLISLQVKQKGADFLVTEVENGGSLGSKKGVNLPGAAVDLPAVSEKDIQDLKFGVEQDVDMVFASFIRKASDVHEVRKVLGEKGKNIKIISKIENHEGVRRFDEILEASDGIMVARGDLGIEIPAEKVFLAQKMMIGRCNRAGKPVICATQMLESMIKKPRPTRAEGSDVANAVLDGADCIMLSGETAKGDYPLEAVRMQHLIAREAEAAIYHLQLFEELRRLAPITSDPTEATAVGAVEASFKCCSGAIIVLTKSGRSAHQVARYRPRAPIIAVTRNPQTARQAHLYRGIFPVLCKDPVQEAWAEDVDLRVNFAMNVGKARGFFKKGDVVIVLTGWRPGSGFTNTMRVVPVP
# In short: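 Screening used highly purified human pyruvate kinase M2 under submaximal activity, with PEP at its Km and ADP below Km. After an hour at room temperature, ATP was read by luciferase luminescence.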
# [16] = molecular target: Alpha-galactosidase A (Homo sapiens) (UniProt P06280); experiment: Counterscreen for Glucocerebrosidase Inhibitors: qHTS Assay for Human alpha-Galactosidase at pH 4.5 (AID 992; active = well fitted curve in the direction sought with a large enough effect; an effect the other way counts as inactive or inconclusive; note: 0% is about no effect)
# Sequence of Alpha-galactosidase A (Homo sapiens) (P06280 whole entry, looked up): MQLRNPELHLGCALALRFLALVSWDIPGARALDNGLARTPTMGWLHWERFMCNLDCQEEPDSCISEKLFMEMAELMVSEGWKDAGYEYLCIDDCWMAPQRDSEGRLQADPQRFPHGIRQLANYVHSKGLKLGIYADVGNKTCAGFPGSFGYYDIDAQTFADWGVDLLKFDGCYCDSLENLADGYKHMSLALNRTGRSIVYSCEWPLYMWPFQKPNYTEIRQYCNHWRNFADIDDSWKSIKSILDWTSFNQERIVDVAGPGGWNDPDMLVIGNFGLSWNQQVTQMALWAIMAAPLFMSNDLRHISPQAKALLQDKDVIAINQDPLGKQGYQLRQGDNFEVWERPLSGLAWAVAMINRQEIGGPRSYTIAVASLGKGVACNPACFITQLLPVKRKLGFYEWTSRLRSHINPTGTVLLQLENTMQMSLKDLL
# In short: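 Each compound is preincubated briefly with 2 nM enzyme before substrate addition (80 uM); plates then sit 20 min at ambient temperature, are quenched with 1M NaOH/1M glycine, and read fluorometrically.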
# [17] = molecular target: alpha-glucosidase (Oryza sativa, rice) (UniProt Q653V4); experiment: Counterscreen for Glucocerebrosidase Inhibitors: qHTS Assay for Rice alpha-Glucosidase at pH 5.0 (AID 997; active = well fitted curve in the direction sought with a large enough effect; an effect the other way counts as inactive or inconclusive;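 note: 0% = full activity with enzyme and -100% = basal without enzyme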)
# In short: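 Endpoint fluorogenic assay at pH 5.0: compounds (0.7 nM to 77 uM) titrated against 4 nM rice enzyme and 400 uM 4-MU-alpha-glucoside for 20 min at room temperature; NaOH/glycine stop, read ex 365/em 440 nm, Hill-fitted AC50.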
# [18] = molecular target: Guanine nucleotide-binding protein G(i) subunit alpha-1 (Homo sapiens) (UniProt P63096); experiment: qHTS Assay for Inhibitors of RGS12 GoLoco Motif Activity (Green Fluorophore) (AID 879; active = well fitted curve in the direction sought with a large enough effect; an effect the other way counts as inactive or inconclusive;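 note: 0% = labeled peptide with Gαi1 and full inhibition = labeled peptide alone without protein; negative values mean loss of peptide binding seen as reduced polarization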)
# In short: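 A drop in FITC polarization marked displacement of the FITC-tagged RGS12 GoLoco peptide (10 nM) from Gαi1 (50 nM). Compounds were incubated 10 min at room temperature in Tris pH 7.5 buffer containing 150 mM NaCl, 0.1 mM GDP and 0.05% NP40; unlabeled peptide titration served as control.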
smiles,measurement,setting,value
O=c1c[n+](CCCC[n+]2cc(=O)o[nH]2)[nH]o1,"activity change, negative = inhibition",[1],4.96%
same,Potency,[2],inactive
same,"activity change, negative = inhibition",[3],-11%
same,Potency,[4],> 46 µM
same,Potency,[5],> 9.22 µM
same,Potency,[6],inactive
same,Potency,[7],inactive
same,Potency,[8],inactive
CCNc1ncc2nc(-c3ccccc3)c(=O)n(C3CC3)c2n1,"activity change, negative = inhibition",[1],-3.39%
same,Potency,[2],2.51 µM (active)
same,"activity change, negative = inhibition",[3],23.2%
same,Potency,[4],> 9.22 µM
same,Potency,[5],> 46 µM
same,Potency,[6],inactive
O=C(Nc1ccc2c(c1)Cc1ccccc1-2)[C@@H]1[C@H](C(=O)O)[C@]2(Cl)C(Cl)=C(Cl)[C@@]1(Cl)C2(Cl)Cl,"activity change, negative = inhibition",[1],9.85%
same,Potency,[2],3.16 µM (active)
same,"activity, negative = inhibition",[9],4.65%
same,Potency,[4],> 46 µM
same,Potency,[5],> 9.22 µM
same,Potency,[6],inactive
same,Potency,[7],inactive
CC#C[C@@]1(O)CC[C@@H]2[C@@H]3CCC4=CC(=O)CCC4=C3[C@@H](c3ccc(N(C)C)cc3)C[C@]21C,"activity change, negative = inhibition",[1],5.58% [at 38 µM]
same,Potency,[2],15.8 µM (active)
same,"activity change, negative = inhibition",[3],7.8% [at 38 µM]
same,"activity, negative = inhibition",[9],-20.9% [at 38 µM]
same,Potency,[7],inactive
same,Potency,[8],5.01 µM (active)
CCCC[S@@](=N)(=O)CC[C@@H](N)C(=O)O,"activity change, negative = inhibition",[1],3.63% [at 38 µM] and -2.23% [at 38 µM]
same,Potency,[2],inactive
same,"activity change, negative = inhibition",[3],-1.5% [at 38 µM] and 5.43% [at 38 µM]
same,Potency,[4],> 46 µM
same,Potency,[5],> 46 µM
same,Potency,[6],inactive
same,Potency,[7],inactive
same,Potency,[10],inactive
same,outcome,[11],inactive
same,Potency,[12],inactive
same,Potency,[13],inactive
same,outcome,[14],inactive
same,outcome,[15],inactive
same,outcome,[16],inactive
same,Potency,[17],inactive
Cc1cn([C@H]2C=C[C@H](CO)O2)c(=O)[nH]c1=O,"activity change, negative = inhibition",[1],11.1% [at 38 µM]
same,Potency,[2],inactive
same,"activity change, negative = inhibition",[3],4.45% [at 38 µM]
same,"activity, negative = inhibition",[9],23.6% [at 38 µM]
same,Potency,[7],inactive
same,Potency,[10],inactive
same,Potency,[8],inactive
C[N+](C)(C)c1cc2c(nn1)Nc1ccccc1S2,"activity change, negative = inhibition",[1],-0.66%
same,Potency,[2],2 µM (active)
same,"activity, negative = inhibition",[9],19.9%
same,Potency,[4],> 46 µM
same,Potency,[5],> 9.22 µM
same,Potency,[6],inactive
same,Potency,[7],inactive
Cc1ccc(C(=O)O[C@@H](C(=O)O)[C@@H](OC(=O)c2ccc(C)cc2)C(=O)O)cc1 (tested in a mixture with another compound),"activity change, negative = inhibition",[1],-1.5% [at 38 µM]
same,Potency,[2],inactive
same,"activity change, negative = inhibition",[3],0.143% [at 38 µM]
same,"activity, negative = inhibition",[9],0.98% [at 38 µM]
same,Potency,[7],inactive
same,outcome,[18],inactive
same,outcome,[11],inactive
same,Potency,[13],inactive
same,outcome,[14],inactive
same,outcome,[16],inactive
same,Potency,[17],inactive
